Values joined by “and” are separate entries in the source; they are usually repeats but may differ in a detail not shown here. Equal entries are not always repeated. Records with an inconclusive call do not appear. For some assays here: Measured potencies and affinities stand elsewhere. Active and inactive are the calls of the source.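 How the source made its calls, unless noted: active means thallium flux through the channel raised or lowered by more than 3 SD from vehicle-only wells, actives on both sides; inactive means the rest.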
What was measured:
[1] = polyglutamine-triggered caspase-3 activation inhibitors, cell-based (AID 1583); details: polyglutamine-induced caspase-3 activation, cell assay; stronger effect = higher value;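 tested at 10 µM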
[2] = suppressors of polyQ aggregation in yeast, 75Q-TubU reporter (AID 1593); details: Yeast 75Q polyglutamine aggregation reporter
[3] = rescue of polyQ-huntingtin neuronal dysfunction in worms, whole organism, C. elegans mechanosensory neurons, N-terminal huntingtin (AID 1599); details: touch response, stronger effect = higher value
[4] = inhibitors of mitochondrial cytochrome c release, biochemical, purified mitochondria (AID 1603); details: stronger effect = lower value;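 further: mouse liver mitochondria challenged with calcium chloride; signal normalized to the plate average as 100%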
[5] = inhibitors of polyQ protein aggregation (AID 1604); details: polyglutamine-induced protein aggregation inhibition assay; stronger effect = higher value; tested at 2.5 µM
[6] = enhancers of glutamate uptake in motor neurons, MN-1 cell line (AID 1612); details: MN-1 motor neuron cells, stronger effect = higher value;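 further: tested at 1 µM final; 0% = mean of DMSO vehicle wells on each plate; positive means more glutamate uptake than control and negative means less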
[7] = suppressors of polyglutamine aggregation in yeast, 75Q-TubH (AID 1616); details: S. cerevisiae 75Q-TubH polyglutamine aggregation suppression; stronger effect = higher value
[8] = hESC survival regulators, cell-based (AID 493140; call rule not given here;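 further: cells exposed to compounds for four days before counting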); details: human embryonic stem cell survival screen; stronger effect = higher value
[9] = system: Hepatitis C virus NS3 helicase; assay: HCV NS3 helicase inhibitors, primary screen, biochemical, fluorescence polarization, LOPAC1280 library (AID 687035; in the data active means inhibition above about 37%); details: Purified HCV NS3 helicase, Cy5-dT15 ssDNA binding fluorescence polarization; stronger effect = higher value; concentration not given here
[10] = Cy5 fluorescence quenching or enhancement artefacts, artefact control for HCV NS3 helicase inhibitor project, biochemical, LOPAC1280 (AID 687037; call rule not given here); details: Cy5-DNA-NS3h complex fluorescence interference counterscreen
[11] = system: Neuropilin-2 / VEGF-C interaction (human); assay: inhibitors of NRP2–VEGF-C binding, biochemical, microplate binding format, z-score (AID 743281; call rule not given here); details: microplate NRP2/VEGF-C binding assay; stronger effect = lower value
[12] = stimulators of nuclear beta-catenin in C2C12, primary screen, imaging, WNT3A-conditioned medium, mouse C2C12, NPC library (AID 1117326; in the data active means nuclear beta-catenin stimulation mostly above about 4.2%, no sharp cut-off; inactive means mostly below about 10%); details: stronger effect = higher value
[13] = stimulators of insulin release from INS-1E, primary screen, cell-based, 5 mM glucose, NPC library (AID 1117329;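 active means compound raises insulin release from rat beta cells at 5 mM glucose, no numeric limit stated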); details: rat INS-1E insulin secretion, at 10 µM, stronger effect = higher value
[14] = growth inhibition of GSK3B-pretreated HCT116 cells – cell-based, CellTiter-Glo, 0.2 to 20 µM (AID 1117336;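 active means compounds lowering colon cancer cell viability after pretreatment blocking the GSK3B kinase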); details: HCT116 viability after GSK3B inhibitor, at 20 µM, stronger effect = higher value
[15] = inhibition of endothelial tube formation, primary screen, imaging, VEGF stimulated, CD31 staining, tube area, NPC library (AID 1117340;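 active means compound that reduces growth-factor-driven endothelial tube area in a mixed cell culture, no cutoff stated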); details: VEGF-stimulated ADSC/ECFC co-culture, at 10 µM, stronger effect = higher value
[16] = glucagon-like peptide 1 release enhancers, primary assay, NCI-H716 cell line, NPC library (AID 1117341;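 active means compound raises GLP1 secretion from the human gut endocrine cells, with no numeric limit stated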); details: NCI-H716 cells, at 10 µM, stronger effect = higher value
[17] = HCT116 colon cancer cell growth inhibition, primary screen, CellTiter-Glo luminescence, NPC library (AID 1117342;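 active means compounds that lower survival of HCT116 colon cancer cells in the luminescence readout, no numeric limit stated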); details: at 20 µM (top of the series)
[18] = CellTiter-Glo luminescent readout of SW480 viability loss, NPC library primary (AID 1117343;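 active means compounds that lower viability of the colon cancer cells in the luminescence readout, with no numeric limit stated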); details: CellTiter-Glo luminescence; at 20 µM (top of the series)
[19] = decreased DLD-1 cellular survival, CellTiter-Glo luminescent readout, NPC compound collection, primary HTS (AID 1117346;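 active means compounds that lower survival of DLD-1 colon cancer cells in the luminescence readout, no cutoff given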); details: DLD-1 viability, CellTiter-Glo luminescence; at 20 µM (top of the series)
[20] = target: 6-phosphogluconate dehydrogenase, decarboxylating (Homo sapiens) (UniProt P52209); assay: 6PGD enzyme inhibitors, primary screen, biochemical, human, recombinant enzyme, NADPH absorbance (AID 1159550;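 active means at least 20% inhibition of 6-phosphogluconate dehydrogenase activity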); details: recombinant 6PGD, NADPH absorbance 341 nm; at 10 µM; stronger effect = higher value
[21] = modulation of C. elegans fzo-1 (AID 1259413; call rule not given here;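 further: fzo-1 mutant C. elegans worms in liquid wells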); details: C. elegans fzo-1 modulator screen, mean read-out; stronger effect = higher value
[22] = differential killing of epithelial or mesenchymal cells, primary screen, imaging, PC-3E GFP, TEM4-18 mCherry, co-culture (AID 1345086;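 active means compounds killing one labelled cell type while sparing the other, by normalised counts and ratio limits, not self-fluorescent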;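 further: cells exposed to compound for 72 h before imaging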;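 on red/green cell ratio (normalised): normalised mesenchymal count divided by normalised epithelial count so high means epithelial killing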); details: imaging cell counts, at 1 µM
[23] = system: Aerobactin synthetase IucA (Klebsiella pneumoniae); assay: IucA aerobactin synthetase inhibitors, biochemical, Tocris library, absorbance (AID 1345561; call rule not given here;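 further: 100% = enzyme without compound and 0% = no enzyme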); details: purified IucA enzyme assay, absorbance (OD) read-out; stronger effect = lower value;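 tested at 8 µM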
[24] = growth inhibition of DIPG glioma cells, dose response, cell-based, SU-DIPG-IV, MIPE4.0, CellTiter-Glo, qHTS (AID 1347063; cut-off not given, nearly all actives have AC50 up to about 30 µM;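 further: compound exposure lasted 48 hours before the viability readout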); details: SU-DIPG-IV viability, CellTiter-Glo ATP luminescence
[25] = SU-DIPG-VI glioma cell viability, MIPE4.0 library, CellTiter-Glo luminescence, qHTS (AID 1347066; cut-off not given, nearly all actives have AC50 up to about 30 µM;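 further: cells exposed to compound for 48 hours before readout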); details: CellTiter-Glo ATP luminescence
[26] = inhibitors of Cryptococcus chitosan production, flow cytometry, Cibacron Brilliant Red staining (AID 1347148; call rule not given here;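 further: compound exposure lasted three days at 37 degrees C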); details: Cryptococcus neoformans chitosan, stronger effect = lower value; at 99.1 µM unless noted
[27] = phospholipid biosynthesis inhibitors in animal cells, primary screen, cell-based, LOPAC library, screen 4 (AID 1347384; call rule not given here); details: phospholipid biosynthesis inhibition screen, at 10 µM
[28] = survival rescue of mitochondrial mutant cells in low glucose, primary screen, MELAS cybrids, Rieske KO mouse fibroblasts, CellTiter-Glo (AID 1508586;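 active means mean z-score across replicates of 1.96 or higher in either the MELAS or the Rieske mutant cell line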;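 further: z relative to plate mean and SD of compound and empty wells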)
[29] = target: NAD(+) hydrolase SARM1 (Homo sapiens) (UniProt Q6SZW1); assay: SARM1 TIR NADase inhibitors, cell lysate, NAD-Glo luminescence (AID 1508614;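 active means compound whose remaining NAD level is above about 45 nM, limit read from the data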); details: SAM-TIR HEK293T lysate NADase, at 1 µM, stronger effect = higher value
[30] = target: Mitogen-activated protein kinase 7 (Homo sapiens) (UniProt Q13164); assay: ERK5 transactivation activators in reporter cells, primary screen, cell-based, HTS (AID 1508626;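 active means luciferase signal above three times the same-plate solvent-only control wells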;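 further: luciferase driven by Gal4-ERK5 fusion binding five Gal4 sites before minimal TATA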); details: HeLa Gal4-ERK5 transactivation, 18 h, at 5 µM, stronger effect = higher value
F380Y = assay: modulators of BK channel variants, profiling panel, selectivity assay, cell-based, U2OS BacMam, thallium flux, beta subunits (AID 1259406); details: at 30 µM;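 further: initial slope of Thallos dye fluorescence rise after thallium is added; log ratio against the mean of 0.3% DMSO vehicle wells on the same plate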
F380Y/beta2Delta = assay: as above; details: at 30 µM
[31] = target: Calcium-activated potassium channel subunit alpha-1 (Homo sapiens) + Leucine-rich repeat-containing protein 26 (Homo sapiens) (UniProt Q12791+Q2I0M4); assay: as above; details: F380Y/Slo1WT/gamma1, at 30 µM
R275C = assay: as above; details: at 30 µM
R275C/beta1 = assay: as above; details: at 30 µM
R275C/beta2Delta = assay: as above; details: at 30 µM
[32] = liver-stage malaria parasite growth inhibition, primary screen, cell-based, HepG2, luciferase luminescence, HepG2 viability (AID 624349; in the data active means parasite load remaining mostly below about 12%, no sharp cut-off; inactive means mostly above about 10%;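 further: 100% = mean of DMSO negative control wells on the same plate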); details: P. berghei liver stage in HepG2, luciferase luminescence, concentration not given here; parasite load remaining: stronger effect = lower value; viability: measured here: HepG2 viability without parasites
[33] = Cy5 fluorescence interference with SSB-bound oligo, artefact control for HCV NS3 helicase inhibitor project, biochemical, NIH Clinical Collection, E. coli SSB (AID 743268; call rule not given here)
[34] = system: Hepatitis C virus NS3 helicase; assay: HCV NS3 helicase inhibitors, primary screen, biochemical, fluorescence polarization, NIH Clinical Collection (AID 743270; call rule not given here); details: NS3 helicase binding to Cy5-dT15 DNA, stronger effect = higher value, concentration not given here
[35] = target: Single-stranded DNA-binding protein (Escherichia coli (strain K12)) (UniProt P0AGE0); assay: E. coli SSB displacement from DNA, counter-screen for HCV NS3 helicase inhibitor project, biochemical, fluorescence polarization, NIH Clinical Collection (AID 743271; in the data active means inhibition above about 28%); details: stronger effect = higher value, concentration not given here
[36] = fluorescence interference in NS3h assay format, artefact control for HCV NS3 helicase inhibitor project, biochemical, NIH Clinical Collection (AID 743272; call rule not given here;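 further: HCV NS3 helicase with a Cy5 labelled single stranded DNA probe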); details: fluorescence interference counterscreen, stronger effect = lower value
[37] = growth inhibition of DIPG glioma cells, dose response, cell-based, SU-DIPG-XVII, MIPE5.0, CellTiter-Glo, qHTS (AID 1347060; cut-off not given, nearly all actives have AC50 up to about 26 µM); details: SU-DIPG-XVII viability, CellTiter-Glo ATP luminescence
[38] = growth inhibition of DIPG glioma cells, dose response, cell-based, SU-DIPG-XIII, MIPE5.0, CellTiter-Glo, qHTS (AID 1347064; cut-off not given, nearly all actives have AC50 up to about 23 µM); details: SU-DIPG-XIII viability, CellTiter-Glo ATP luminescence
[39] = viability loss in pontine glioma line – cell-based, SU-DIPG-XXV, MIPE5.0, CellTiter-Glo, qHTS, dose response (AID 1347065; cut-off not given, nearly all actives have AC50 up to about 26 µM;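 further: cells exposed to compound for 48 hours before ATP readout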); details: CellTiter-Glo ATP luminescence
[40] = JHH-DIPG-1 glioma cell viability, MIPE5.0 library, CellTiter-Glo luminescence, qHTS (AID 1347067; cut-off not given, nearly all actives have AC50 up to about 26 µM;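 further: cells exposed to compound for 48 hours before readout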); details: JHH-DIPG-1 glioma viability, CellTiter-Glo ATP luminescence
[41] = SU-DIPG-XXV glioma cell viability, MIPE5.0 library, qHTS (AID 1347068; cut-off not given, nearly all actives have IC50 up to about 30 µM)
[42] = sensitizers of A549 cells to miR-34 induction, primary screen, imaging, A549 dox-inducible miR-34, nuclei and caspase counts (AID 1347080;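 active means compounds whose cell count with miR-34 switched on is under 0.7 times the count with it off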); details: A549 miR-34 inducible, Hoechst nuclei count, 48 h
[43] = modifiers of HSF1 nuclear foci, imaging, Selleck Cancer Library (AID 1347162; in the data active means plate-normalised HSF1 focus index below about 0.46); details: human cells, at 10 µM; SSMD: measured here: HSF1 foci SSMD mean; cell count: measured here: cell number; plate-normalised HSF1 focus index: stronger effect = lower value
[44] = viability rescue of complex I mutant cybrids, primary screen, cell-based, galactose medium, ATP luminescence (AID 1645843;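 active means z-score of at least 1.8 in each of two replicates, scored against plate mean and spread of sample wells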;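 further: positive z means more ATP and so rescue of galactose-driven cybrid death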); details: complex I mutant cybrid cells, 72 h, stronger effect = higher value
F380Y/beta1 = assay: modulators of BK channel variants, profiling panel, selectivity assay, cell-based, U2OS BacMam, thallium flux, beta subunits (AID 1259406); details: at 30 µM;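 further: initial slope of Thallos dye fluorescence rise after thallium is added; log ratio against the mean of 0.3% DMSO vehicle wells on the same plate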
F380Y/beta4 = assay: as above; details: at 30 µM
R275C/beta4 = assay: as above; details: at 30 µM
R275C/Slo1WT/beta2 = assay: as above; details: at 30 µM
[45] = MELAS cybrid survival, CellTiter-Glo 48 h, stronger effect = higher value
[46] = Rieske KO mouse fibroblast survival, CellTiter-Glo 72 h

Chain of 6-phosphogluconate dehydrogenase, decarboxylating (Homo sapiens) (P52209 whole entry, looked up): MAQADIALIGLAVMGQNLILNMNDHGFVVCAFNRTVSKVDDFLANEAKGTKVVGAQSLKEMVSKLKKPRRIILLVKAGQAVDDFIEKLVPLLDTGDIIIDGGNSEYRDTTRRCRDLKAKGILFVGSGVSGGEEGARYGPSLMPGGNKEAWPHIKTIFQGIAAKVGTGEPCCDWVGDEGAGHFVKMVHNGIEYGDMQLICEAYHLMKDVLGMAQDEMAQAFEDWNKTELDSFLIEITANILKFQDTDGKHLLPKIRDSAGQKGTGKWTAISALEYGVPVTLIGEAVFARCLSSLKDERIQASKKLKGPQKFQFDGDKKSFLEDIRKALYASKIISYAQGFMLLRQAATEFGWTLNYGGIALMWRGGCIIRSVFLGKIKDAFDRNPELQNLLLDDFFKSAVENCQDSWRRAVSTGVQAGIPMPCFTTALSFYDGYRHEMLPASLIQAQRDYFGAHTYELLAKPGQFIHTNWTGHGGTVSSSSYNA
Chain of Mitogen-activated protein kinase 7 (Homo sapiens) (Q13164 whole entry, looked up, the tested form may be a part): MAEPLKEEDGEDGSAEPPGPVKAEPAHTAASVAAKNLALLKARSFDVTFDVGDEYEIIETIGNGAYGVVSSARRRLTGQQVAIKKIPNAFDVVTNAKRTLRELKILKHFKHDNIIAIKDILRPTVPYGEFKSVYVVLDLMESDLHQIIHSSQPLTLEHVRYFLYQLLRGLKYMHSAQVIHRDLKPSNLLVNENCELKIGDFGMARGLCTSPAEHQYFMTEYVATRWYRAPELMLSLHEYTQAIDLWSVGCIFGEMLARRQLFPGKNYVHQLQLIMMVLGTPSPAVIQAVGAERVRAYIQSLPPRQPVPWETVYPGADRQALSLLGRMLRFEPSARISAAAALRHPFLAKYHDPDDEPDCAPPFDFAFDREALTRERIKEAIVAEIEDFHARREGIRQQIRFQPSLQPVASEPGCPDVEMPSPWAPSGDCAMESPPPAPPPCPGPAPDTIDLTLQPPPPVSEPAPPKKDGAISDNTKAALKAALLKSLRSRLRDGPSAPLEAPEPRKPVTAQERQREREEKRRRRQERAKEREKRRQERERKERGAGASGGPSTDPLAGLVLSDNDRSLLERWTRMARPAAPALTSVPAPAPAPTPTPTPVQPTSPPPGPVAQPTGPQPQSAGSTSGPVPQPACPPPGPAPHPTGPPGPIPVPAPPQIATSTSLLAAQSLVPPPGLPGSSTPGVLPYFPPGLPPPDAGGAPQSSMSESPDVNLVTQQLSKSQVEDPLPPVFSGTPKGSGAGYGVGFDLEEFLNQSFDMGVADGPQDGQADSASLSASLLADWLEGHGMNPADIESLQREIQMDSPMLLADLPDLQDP
Chain of NAD(+) hydrolase SARM1 (Homo sapiens) (Q6SZW1 whole entry, looked up, the tested form may be a part): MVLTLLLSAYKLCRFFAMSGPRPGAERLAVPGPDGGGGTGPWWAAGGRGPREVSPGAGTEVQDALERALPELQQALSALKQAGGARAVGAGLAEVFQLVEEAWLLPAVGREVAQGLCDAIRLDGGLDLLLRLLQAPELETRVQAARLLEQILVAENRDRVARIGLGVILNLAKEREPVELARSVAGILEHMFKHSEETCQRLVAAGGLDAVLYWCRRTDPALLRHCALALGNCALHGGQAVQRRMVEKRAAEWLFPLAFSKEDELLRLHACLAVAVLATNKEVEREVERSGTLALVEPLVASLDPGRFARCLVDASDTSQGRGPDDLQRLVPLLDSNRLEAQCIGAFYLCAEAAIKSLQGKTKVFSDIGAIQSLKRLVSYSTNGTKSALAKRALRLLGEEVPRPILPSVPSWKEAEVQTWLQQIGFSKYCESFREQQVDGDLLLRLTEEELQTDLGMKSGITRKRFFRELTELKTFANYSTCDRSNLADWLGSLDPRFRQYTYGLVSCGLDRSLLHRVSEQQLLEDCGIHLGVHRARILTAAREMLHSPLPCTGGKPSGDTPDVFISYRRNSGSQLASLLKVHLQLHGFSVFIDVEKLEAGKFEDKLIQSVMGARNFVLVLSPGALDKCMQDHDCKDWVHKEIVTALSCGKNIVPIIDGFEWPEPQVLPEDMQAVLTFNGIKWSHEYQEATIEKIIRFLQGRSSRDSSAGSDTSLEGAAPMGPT
Chain of Calcium-activated potassium channel subunit alpha-1 (Homo sapiens) + Leucine-rich repeat-containing protein 26 (Homo sapiens) (Q2I0M4 whole entry, looked up, one chain of several): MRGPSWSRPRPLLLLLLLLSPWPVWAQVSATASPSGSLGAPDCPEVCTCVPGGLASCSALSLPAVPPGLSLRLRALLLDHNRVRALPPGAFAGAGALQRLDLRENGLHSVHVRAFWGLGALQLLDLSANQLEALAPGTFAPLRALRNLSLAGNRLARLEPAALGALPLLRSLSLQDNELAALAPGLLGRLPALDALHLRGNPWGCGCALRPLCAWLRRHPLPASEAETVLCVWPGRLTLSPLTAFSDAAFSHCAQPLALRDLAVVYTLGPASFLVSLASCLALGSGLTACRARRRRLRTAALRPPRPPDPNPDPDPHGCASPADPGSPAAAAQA

COc1cc2nc(N3CCN(C(=O)c4ccco4)CC3)nc(N)c2cc1OC
16.5%: inhibition [1]
active: nuclear beta-catenin stimulation ([12]; at 10 µM) 47.5% | viability decrease [14] 80.9% | viability decrease (inhibition) [18] 120% | viability decrease (inhibition) [19] 78.7% | AC50 [24] 26.4 µM | AC50 [25] 14.8 µM
inactive: survival [8] 0.667 | inhibition [9] -1% | fluorescence ratio (interference) [10] 0.9 | z-score [11] 0.105 | insulin secretion stimulation [13] 0.2% | tube area decrease [15] -2.7% | GLP1 secretion stimulation [16] 9.5% | inhibition of viability [17] 46.9% | inhibition [20] 8.49% | mean signal [21] 236 | red/green cell ratio (normalised) ([22]; actives lie on both sides, counts scaled to control wells, 1 = unselective) 1.27 | remaining activity [23] 96.4% | fold fluorescence [26] 6.39 [at 130.4 µM] | outcome [27] | remaining NAD [29] 10 nM | luciferase signal [30] 128 AU | log fold change Tl+ flux (F380Y) 0.00597 | log fold change Tl+ flux (F380Y/beta2Delta) -0.00919 | log fold change Tl+ flux [31] 0.00974 | log fold change Tl+ flux (R275C) -0.0502 | log fold change Tl+ flux (R275C/beta1) -0.0587 | log fold change Tl+ flux (R275C/beta2Delta) -0.0145
-0.41: rescue above control [3]
1.14 and 0.169 (inactive): z-score [28, 45]
0.98: normalised cell number ([22]; measured here: epithelial PC-3E GFP cell survival)
70.4%: inhibition of aggregation [5]
1.07: cytochrome c release ratio [4]
-22.2%: glutamate uptake change [6]
1.01: aggregation suppression score [7]
7.8%: nuclear beta-catenin stimulation ([12]; stimulation, at 2 µM)
2.19 and 0.838: z-score [28, 46]
1.25: normalised cell number ([22]; measured here: mesenchymal TEM4-18 mCherry cell survival)
1.21: score [2]

C[C@@H]1C[C@H]2[C@@H]3CCC4=CC(=O)C=C[C@]4(C)[C@@]3(F)[C@@H](O)C[C@]2(C)[C@@]1(O)C(=O)CO
7720 and 3310 and 7020: cell count ([42]; measured here: total cells with miR-34 induction, stronger effect = lower value)
6940: cell count [43]
1.6 and 0.779 and 1.31: fold change ([42]; measured here: relative caspase fold change +Dox/-Dox)
-1.3%: nuclear beta-catenin stimulation ([12]; stimulation, at 2 µM)
inactive: parasite load remaining [32] 76.8% and 55.7% | fluorescence ratio [33] 1.05 | inhibition [34] -3.18% | inhibition [35] 0.29% | fluorescence ratio [36] 1 | nuclear beta-catenin stimulation ([12]; at 10 µM) -0.3% | insulin secretion stimulation [13] 8.4% | viability decrease [14] -0.1% | tube area decrease [15] -12.9% | GLP1 secretion stimulation [16] 4.4% | inhibition of viability [17] -7% | viability decrease (inhibition) [18] -0.8% | viability decrease (inhibition) [19] 5.8% | inhibition [20] 0.502% | outcome [37] | outcome [38] | outcome [39] | outcome [40] | outcome [41] | fold change ([42]; stronger effect = lower value, cell number ratio, induced over uninduced) 0.906 and 0.84 and 0.875 | plate-normalised HSF1 focus index [43] 1.08 | z-score [28, 45] 0.843 | remaining NAD [29] 10 nM | luciferase signal [30] 100 AU | z-score [44] 0.135 and 0.555 | log fold change Tl+ flux (F380Y) 0.096 | log fold change Tl+ flux (F380Y/beta1) 0.0534 | log fold change Tl+ flux (F380Y/beta2Delta) -0.01 | log fold change Tl+ flux (F380Y/beta4) -0.000275 | log fold change Tl+ flux [31] 0.0359 | log fold change Tl+ flux (R275C) 0.0247 | log fold change Tl+ flux (R275C/beta1) 0.0605 | log fold change Tl+ flux (R275C/beta2Delta) 0.000117 | log fold change Tl+ flux (R275C/beta4) 0.0627 | log fold change Tl+ flux (R275C/Slo1WT/beta2) 0.0456
0.569: z-score [28, 46]
1.52: SSMD [43]
86.4% and 108%: viability [32]
8520 and 3940 and 8020: cell count ([42]; measured here: total cells without miR-34 induction)
